Assay [1] in a line: qHTS assay to identify small molecule agonists of the hypoxia (HIF-1) signaling pathway - cell viability counter screen (AID 1224844; calls by dose curve; also: % is scaled to controls: 0 for no effect and ±100 for the full control effect; nearly all actives have a fitted effect of over 50% in size). The method, boiled down: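 HRE-bla ME-180 cells, 2,000/well in 0.5% dialyzed FBS medium, treated 17 h at 37C with compounds. Viability read in the same wells as the bla reporter, by CellTiter-Glo luminescence after 30 min at room temperature.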

Assay [2] is described as follows: qHTS assay to identify small molecule agonists of H2AX (AID 1224845; active = well fitted activation curve with a large enough effect in the signal ratio in the repeat runs, not every such curve was filed as active; the % refers to the signal ratio; also: % is scaled to controls: 0 for no effect and ±100 for the full control effect). A digest of the protocol: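 Wild-type CHO-K1 cells, plated overnight, exposed 3hr at 37C to 15 concentrations (0.76% DMSO final). Lysed, then HTRF anti-pH2AX (S139) cryptate and anti-H2AX-d2 antibodies, 24 hr room temperature; 665/620 nm emission read.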
A short description of assay [3]: qHTS assay to identify small molecule agonists of the hypoxia (HIF-1) signaling pathway (AID 1224846; active = well fitted activation curve with a large enough effect in the signal ratio in the repeat runs, not every such curve was filed as active; the % refers to the signal ratio; also: % is scaled to controls: 0 for no effect and ±100 for the full control effect). The method, boiled down: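 HRE-bla ME-180 beta-lactamase reporter cells in medium with 0.5% dialyzed FBS, pre-incubated 5 h then exposed to compounds 17 h at 37C, 5% CO2; reporter induction read with CCF4-AM FRET substrate.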
On the technique in general: qHTS replaces the single test concentration by a dilution series.

Assay [4] is described as follows: qHTS assay to identify small molecule agonists of H2AX - cell viability counter screen (AID 1224847; calls by dose curve; also: top concentration of the series differs between compounds; % is scaled to controls: 0 for no effect and ±100 for the full control effect; nearly all actives have a fitted effect of over 30% in size). A digest of the protocol:
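Read-out: CellTiter-Glo luminescence, 30 min RT. Cells: wild-type CHO-K1, 1000/well, 10% FBS, plated overnight at 37C. Treatment: 15 concentrations, 3 hr, 37C, 0.76% DMSO.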

Assay [5] in a line: qHTS RealTime-Glo MT Cell Viability Assay in HepG2 cells - 24 hour (AID 1224867). Also: % is scaled to controls: 0 for no effect and ±100 for the full control effect; nearly all actives have a fitted effect of over 50% in size. The method, boiled down: (§1)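 HepG2 cells (600/well) were dispensed with RealTime-Glo reagents, incubated 5 h at 37 °C, then treated with compounds in DMSO for up to 40 h. Nonlytic NanoLuc luminescence reflecting viable cells was read at each stated time point.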
Assay [6] in a line: qHTS RealTime-Glo MT Cell Viability Assay in HEK293 cells - 32 hour (AID 1224868). Also: top concentration of the series differs between compounds; % is scaled to controls: 0 for no effect and ±100 for the full control effect; nearly all actives have a fitted effect of over 50% in size. A digest of the protocol:
(§2)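 HEK293 cells seeded with NanoLuc/prosubstrate reagent, rested 5 h at 37 C, then dosed and kept at 37 C up to 40 h. Nonlytic real-time luminescence from viable cells read at 0, 8, 16, 24, 32 and 40 h.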

Assay [7] in a line: A CellTox Green Cytotoxicity Assay to monitor cytotoxicity in HEK293 cells - 0 hour (AID 1224869). Also: % is scaled to controls: 0 for no effect and ±100 for the full control effect; nearly all actives have a fitted effect of over 50% in size. A digest of the protocol:
(§3)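 HEK293 cells, 600/well, were preincubated 5 hours and then exposed to compounds at 37 C for up to 40 hours. A cell-impermeant cyanine dye staining dead-cell DNA was read by fluorescence at 0, 8, 16, 24, 32 and 40 h time points.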

Assay [8] can be described thus: A CellTox Green Cytotoxicity Assay to monitor cytotoxicity in HEK293 cells - 40 hour (AID 1224871). Also: % is scaled to controls: 0 for no effect and ±100 for the full control effect; nearly all actives have a fitted effect of over 45% in size. The method, boiled down: as §3
Assay [9] is described as follows: qHTS RealTime-Glo MT Cell Viability Assay in HepG2 cells - 8 hour (AID 1224873). Also: % is scaled to controls: 0 for no effect and ±100 for the full control effect; nearly all actives have a fitted effect of over 55% in size. The method, boiled down:
(§4)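 HepG2 cells (600/well) mixed with RealTime-Glo MT reagent, settled 5 h at 37 C/5% CO2 before compound addition. Nonlytic NanoLuc luminescence from viable-cell prosubstrate reduction read repeatedly during 40 h treatment at 37 C.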

Assay [10] in a line: qHTS RealTime-Glo MT Cell Viability Assay in HEK293 cells - 40 hour (AID 1224874). The conditions noted are these: RealTime-Glo luminescence; max response: hits give low values. The method, boiled down:
(§5)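 600 cells/well were plated with the nonlytic NanoLuc/prosubstrate reagent, pre-incubated 5 h, then given 23 nL of compound in DMSO. Incubation at 37 C for 40 h, with luminescence from viable-cell-reduced substrate read repeatedly from 0 h.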

Assay [11] is described as follows: A CellTox Green Cytotoxicity Assay to monitor cytotoxicity in HEK293 cells - 24 hour (AID 1224875). Also: % is scaled to controls: 0 for no effect and ±100 for the full control effect; nearly all actives have a fitted effect of over 45% in size. The method, boiled down:
as §3

Assay [12] in a line: A CellTox Green Cytotoxicity Assay to monitor cytotoxicity in HepG2 cells - 16 hour (AID 1224876). Also: % is scaled to controls: 0 for no effect and ±100 for the full control effect; nearly all actives have a fitted effect of over 45% in size. The method, boiled down: (§6)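 HepG2 cells, 600/well, preincubated 5 h with CellTox Green dye, then exposed to Tox21 compounds in DMSO at 37 C for up to 40 h. Dead-cell DNA fluorescence read at the indicated time point.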
A short description of assay [13]: qHTS RealTime-Glo MT Cell Viability Assay in HepG2 cells - 32 hour (AID 1224877). Also: % is scaled to controls: 0 for no effect and ±100 for the full control effect; nearly all actives have a fitted effect of over 55% in size. A digest of the protocol: as §1
The nature of assay [14]: A CellTox Green Cytotoxicity Assay to monitor cytotoxicity in HepG2 cells - 24 hour (AID 1224878). Also: % is scaled to controls: 0 for no effect and ±100 for the full control effect; nearly all actives have a fitted effect of over 45% in size. A digest of the protocol:
as §6

Assay [15] can be described thus: A CellTox Green Cytotoxicity Assay to monitor cytotoxicity in HepG2 cells - 40 hour (AID 1224879). Also: % is scaled to controls: 0 for no effect and ±100 for the full control effect; nearly all actives have a fitted effect of over 40% in size. A digest of the protocol:
as §6

Assay [16] can be described thus: qHTS RealTime-Glo MT Cell Viability Assay in HEK293 cells - 0 hour (AID 1224880). The method, boiled down: as §5
The nature of assay [17]: qHTS RealTime-Glo MT Cell Viability Assay in HepG2 cells - 40 hour (AID 1224870). The method, boiled down: as §4
Assay [18] in a line: qHTS RealTime-Glo MT Cell Viability Assay in HEK293 cells - 16 hour (AID 1224872). A digest of the protocol: as §2
A short description of assay [19]: qHTS assay to identify small molecule agonists of the estrogen related receptor (ERR) signaling pathway from Tox21 library (AID 1224849; calls by dose curve; also: % is scaled to controls: 0 for no effect and ±100 for the full control effect; nearly all actives have a fitted effect of over 15% in size). Conditions: ERR reporter cell line, ONE-Glo luciferase, 18 h; at 92.4 µM (top of the series) unless noted. A digest of the protocol: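 ERR reporter cells (NTP line) pre-incubated 6 hours at 37 C, then exposed to compounds for 18 hours at 37 C. ONE-Glo luciferase luminescence was read after 30 minutes at room temperature.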

Assay [20] in a line: qHTS assay to identify small molecule antagonists of the estrogen related receptor (ERR) signaling pathway from Tox21 library (AID 1224848). A digest of the protocol: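 ERR reporter cell line (from NTP) seeded 2,000 cells/well, rested 6 h at 37 C/5% CO2, then pin-dosed with compounds in DMSO. After 18 h at 37 C, ONE-Glo added; luminescence read after 30 min at room temperature.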

Unmarked numbers belong to inactive results. Inconclusive results are not listed. Activity calls are given as the source filed them. Unless noted, calls follow the shape of the dose curve; as a rule, active = well fitted curve in the direction sought with a large enough effect in the repeat runs; inconclusive = weak or mixed curves; inactive = no such curve, though single readings can be large; an effect the other way counts as inactive or inconclusive.

Turning to `CN1C2CCC(C)(C)C1CC(OC(=O)C(O)(c1cccs1)c1cccs1)C2` (configuration not stated), the Potency result in assay [1], in assay [2], in assay [3], in [4], in [5] and in assay [6] was “inactive” each time. Also, the Potency result in assay [7], in assay [8], in [9], in assay [11], in [12] and in [13] was “inactive” throughout. Further, the Potency entry in assay [14], in assay [15] and in [16] was “inactive” in each case. The max response in [10] is -25.3%.

For the molecule `CC(C)=CCN1CC[C@@]2(C)c3cc(O)ccc3C[C@@H]1[C@@H]2C`, the Potency entry in [1], in [2], in [3], in assay [4], in assay [5] and in [7] was “inactive” throughout. Besides, the Potency entry in [17], in assay [8], in assay [9], in assay [11], in [12] and in assay [13] was “inactive” throughout. For the same molecule, the Potency entry in assay [14] and in assay [16] was “inactive” in each case.

As to `Clc1cc(Cl)c(-c2cc(Cl)c(Cl)cc2Cl)cc1Cl`, the Potency result in [1], in [2], in [3], in assay [4], in assay [5] and in assay [6] was “inactive” throughout. Further, the Potency result in [7], in [8], in assay [18], in [9], in assay [11] and in assay [12] was “inactive” throughout. Besides, the Potency result in [13], in assay [14], in assay [15] and in assay [16] was “inactive” throughout. Moreover, the max response in assay [10] is 1.25%.

With `CNC(=O)Oc1cc(C)cc(C(C)C)c1`, the Potency result in [1], in assay [2], in [3], in assay [5], in assay [6] and in assay [7] was “inactive” in each case. The Potency entry in [17], in [8], in assay [18], in assay [9], in assay [11] and in assay [12] was “inactive” in each case. For the same molecule, the Potency entry in [13], in assay [15] and in assay [16] was “inactive” throughout. Further, the activity change, positive = activation in assay [19] was 10.3%. Moreover, in assay [10], the max response was 5.9%.

For the molecule `CNC(=O)CSP(=O)(OC)OC`, the Potency result in assay [1], in [2], in assay [3], in [4], in assay [5] and in assay [6] was “inactive” in each case. The Potency result in assay [7], in [17], in [8], in assay [18], in assay [9] and in [11] was “inactive” throughout. The Potency result in [12], in [13], in assay [15] and in assay [16] was “inactive” throughout. Further, the max response in assay [10] was 5.27%.

Take `O.O.O.O.O.O.O=S(=O)([O-])[O-].[Ni+2]`: the Potency entry in assay [1], in assay [2], in assay [3], in [4], in [5] and in assay [6] was “inactive” each time. Further, the Potency result in [7], in assay [8], in assay [9], in [11], in [12] and in assay [13] was “inactive” each time. Further, the Potency result in assay [15] and in [16] was “inactive” each time. Also, the max response in [10] is -26.5%.

Regarding `CCC1COC(Cn2cncn2)(c2ccc(Cl)cc2Cl)O1` (configuration not stated), the Potency entry in assay [1], in assay [2], in [3], in assay [5], in [7] and in [17] was “inactive” in each case. Moreover, the Potency entry in assay [8], in assay [9], in [11], in [12], in assay [13] and in assay [14] was “inactive” throughout. The Potency result in assay [16] is “inactive”. In assay [20], the Potency was 61.1 µM (active). For the same molecule, in [19], the activity change, positive = activation is -57.5%.

As to `c1cc[n+]2c(c1)-c1cccc[n+]1CC2`, the Potency result in assay [1], in [2], in assay [3], in [4], in assay [5] and in assay [6] was “inactive” throughout. Also, the Potency result in assay [7], in assay [8], in [18], in assay [9], in assay [11] and in assay [12] was “inactive” in each case. The Potency result in assay [13], in assay [14], in assay [15] and in [16] was “inactive” each time.

(Values after PubChem BioAssay (Tox21).)
